# DAGLB inhibitor – DAGLB lipase inhibitors, primary screen, biochemical, fluorescence, HTS; inhibition, % at 5.17 µM; Diacylglycerol lipase-beta (Homo sapiens), Q8NCG7; hit rate 0.059% among 340,000; HEK293T DAGLB membrane lysate, EnzChek fluorogenic substrate; AID 504411, 2011; in the data active = inhibition above about 34%;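 note: 0% = enzyme with vehicle and 100% = wells lacking enzyme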
# Target sequence (Q8NCG7 whole entry, looked up): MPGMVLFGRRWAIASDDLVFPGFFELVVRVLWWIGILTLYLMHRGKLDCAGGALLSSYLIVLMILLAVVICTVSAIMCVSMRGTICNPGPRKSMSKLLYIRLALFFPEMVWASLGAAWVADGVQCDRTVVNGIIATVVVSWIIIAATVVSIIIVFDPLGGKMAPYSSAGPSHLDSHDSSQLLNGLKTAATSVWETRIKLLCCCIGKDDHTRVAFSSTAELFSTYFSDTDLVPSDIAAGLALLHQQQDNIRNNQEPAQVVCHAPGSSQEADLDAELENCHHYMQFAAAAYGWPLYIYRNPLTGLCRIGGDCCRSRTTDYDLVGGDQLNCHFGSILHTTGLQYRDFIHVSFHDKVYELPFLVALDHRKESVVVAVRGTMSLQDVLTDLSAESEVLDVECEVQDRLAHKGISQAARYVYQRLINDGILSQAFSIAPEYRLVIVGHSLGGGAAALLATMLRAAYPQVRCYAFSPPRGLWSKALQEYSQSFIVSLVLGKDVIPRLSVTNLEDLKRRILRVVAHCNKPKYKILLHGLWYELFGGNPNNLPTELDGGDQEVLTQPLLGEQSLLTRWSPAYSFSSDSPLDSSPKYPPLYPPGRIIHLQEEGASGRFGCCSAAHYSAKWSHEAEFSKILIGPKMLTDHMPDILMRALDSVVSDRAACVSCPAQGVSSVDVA
# PAFAH2 FP inh – PAFAH2 enzyme inhibitors, primary screen, biochemical, fluorescence polarization, human. Platelet-activating factor acetylhydrolase 2, cytoplasmic (Homo sapiens), Q99487. recombinant PAFAH2, FP-rhodamine activity probe. inhibition, % at 3.39 µM. hit rate 0.99% among 340,000. AID 492956, 2010;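 active = inhibition above the mean over all tested compounds plus 3 SD, cut at about 30% in these data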;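 note: inhibitors block probe labeling of enzyme so polarization drops; 0% = enzyme with DMSO and 100% = wells lacking PAFAH2 protein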
# PAFAH1B3 inh – PAFAH1B3 enzyme inhibitors, primary screen, biochemical, fluorescence polarization, human; Platelet-activating factor acetylhydrolase IB subunit alpha1 (Homo sapiens), Q15102; recombinant PAFAH1B3, FP-rhodamine probe; inhibition, % at 3.39 µM; hit rate 0.28% among 340,000; AID 492972, 2010;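 active = inhibition above the screen-wide average of all tested compounds plus 3 SD, cut at about 25% in these data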;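 note: 0% = enzyme with DMSO only and 100% = wells lacking PAFAH1B3 protein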
# PAFAH1B2 inh – PAFAH1B2 enzyme inhibitors, primary screen, biochemical, fluorescence polarization, human; recombinant PAFAH1B2, FP-rhodamine activity probe; inhibition, % at 3.39 µM; hit rate 1.2% among 340,000; AID 492953, 2010;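 active = inhibition above the mean of all tested compounds plus 3 SD, cut at about 24% in these data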;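 note: 0% = enzyme with DMSO and 100% = wells lacking PAFAH1B2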
# ATG4B inhibitor – ATG4B protease inhibitors, primary screen, biochemical, fluorescence, uHTS; ATG4B cleavage of LC3-PLA2, NBD-HPC fluorescence, 1 h; hit rate 0.51% among 340,000; AID 504462, 2011; inhibition, % at 8.33 µM; in the data active = inhibition above about 40%
# pPAFAH FP inh – pPAFAH enzyme inhibitors, primary screen, biochemical, fluorescence polarization, human; inhibition, % at 3.39 µM; Platelet-activating factor acetylhydrolase (Homo sapiens), Q13093; hit rate 1.5% among 330,000; recombinant pPAFAH, FP-rhodamine probe fluorescence polarization;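 active = inhibition above the mean inhibition across the screen plus 3 SD, cut at about 25% in these data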;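 note: inhibitors block binding of the rhodamine activity-based probe so polarization drops; 0% = enzyme with DMSO and 100% = wells lacking pPAFAH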
# PAFAH2 FP conf – PAFAH2 enzyme inhibitors, confirmation, biochemical, fluorescence polarization, human. shares compounds with PAFAH2 FP inh. recombinant PAFAH2, FP-rhodamine activity probe. inhibition, % at 3.39 µM. hit rate 65% among 2,300;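 active = mean inhibition over three repeats above a set limit taken from the earlier primary screen, cut at about 30% in these data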;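 note: inhibitor blocks binding of rhodamine activity probe so polarization falls; 0% = enzyme with DMSO and 100% = wells lacking PAFAH2 protein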
# Active calls of the source: *; nt = no result given. Sampled rows, rich in hits. Any-hit rate of the full collection: about 3%.
SMILES,DAGLB inhibitor,PAFAH2 FP inh,PAFAH1B3 inh,PAFAH1B2 inh,ATG4B inhibitor,pPAFAH FP inh,PAFAH2 FP conf
Cc1cccc(N2C(=O)CCC2=O)c1,-1,9,-1,-2,-1,2,nt
O=[N+]([O-])c1ccccc1N/N=C\c1ccccc1Cl,2,-4,-7,-5,-8,-1,nt
CC1CCCCC1NC(=O)COC(=O)c1cccn1C (stereo not drawn),-1,85*,0,0,4,8,68*
O=C(COC(=O)c1ccccc1C(=O)N1CCN(c2ccccc2)CC1)Nc1ccc(F)cc1,0,74*,-1,2,-22,5,60*
CSc1ncccc1C(=O)OCC(=O)NC12CC3CC(CC(C3)C1)C2,-5,72*,3,13,4,5,72*
COc1cc(SC)ccc1C(=O)OCC(=O)NC(=O)NC(C)C,1,18,9,3,-10,4,nt
CCc1ccccc1NC(=O)COC(=O)C1C2CC3OC(=O)C1C3C2 (stereo not drawn),2,40*,5,1,0,0,31*
O=C(COC(=O)c1ccccc1C(=O)c1ccccc1)Nc1cccc([N+](=O)[O-])c1,1,89*,-5,7,2,19,82*
O=C(COC(=O)CCC(=O)c1cccs1)Nc1ccc(F)c(F)c1F,1,3,3,1,-1,8,nt
O=C(CN1C(=O)NC(Cc2c[nH]c3ccccc23)C1=O)NCC(F)(F)F (stereo not drawn),-2,-5,10,1,0,-1,nt
O=C(CCS(=O)(=O)c1ccc(Cl)cc1)N1CCN(S(=O)(=O)c2cccs2)CC1,1,51*,18,10,1,5,40*
O=C1CC(c2ccccc2)CN1C(=O)c1cncc(Br)c1 (stereo not drawn),0,64*,-2,0,2,3,61*
Cc1nc(N2CCOCC2)nc(Oc2ccccc2)c1[N+](=O)[O-],-11,6,-1,8,-2,3,nt
Cc1cc(SCC(=O)OCC(=O)N(C)c2ccccc2)nc2ccccc12,2,1,10,1,-10,8,nt
C#CCOc1ccc2ccccc2c1/C=C(/C#N)c1ccc(C(=O)O)cc1,4,-2,1,10,-5,-6,nt
Cn1cc(C(=O)NS(=O)(=O)Nc2ccc(Br)cn2)c2ccccc21,-3,1,7,3,6,0,nt
C=C(C)CNC(=S)Nc1cccc(N)n1,-1,5,1,-1,-15,nt,nt
CN(Cc1ccc(F)cc1)C(=O)c1ccc(NS(=O)(=O)c2ccccc2)cc1,-1,4,-5,6,-7,8,nt
O=c1c2c(nc3nc(Cc4ccccc4)[nH]n13)CCC2,-6,67*,7,-3,3,7,59*
Cc1ccc(NC(=O)CN(C)Cc2cccs2)cc1Cl,-13,5,3,-1,-1,13,nt
COc1ccc(C(=O)NC(C)c2nnc(SCC(=O)NC3CCCC3)n2C)cc1 (stereo not drawn),0,5,4,1,-13,-5,nt
COc1ccc(C(=O)OCC(=O)NC2CC2)cc1S(=O)(=O)N1CCOCC1,0,52*,7,4,-1,1,39*
Cc1ccc(S(=O)(=O)N(C)C)cc1NC(=O)COC(=O)/C=C/c1ccc2c(c1)OCO2,-1,57*,0,-2,-14,3,47*
CCCCC(=O)/C=C/n1c(=S)oc2ccccc21,-9,11,-1,7,-14,6,nt
O=Cc1ccc(OC(=O)c2cccnc2)cc1,0,6,13,0,3,-4,nt
SMILES,DAGLB inhibitor,PAFAH2 FP inh,PAFAH1B3 inh,PAFAH1B2 inh,ATG4B inhibitor,pPAFAH FP inh,PAFAH2 FP conf
CCc1ccc(OCC(=O)NC(=S)Nc2ccc(C)cc2C)c(Br)c1,-6,30*,8,-3,-14,0,-3
CSc1ncccc1C(=O)OCC(=O)NC1CCCCC1,-2,38*,-6,-4,-6,2,36*
Cn1c(=O)c2c(ncn2CC(=O)OCC(=O)NCc2ccc(F)cc2)n(C)c1=O,-5,nt,nt,nt,nt,nt,nt
O=C(Nc1ccnn1C1CCN(Cc2ccc(CO)o2)CC1)c1ccc2c(c1)OCO2,-2,0,4,1,11,1,nt
N#CC1(NC(=O)COC(=O)c2cccc(-n3cnnn3)c2)CCCCC1,2,73*,5,7,-2,0,72*
C/C(=N/NC(=O)CNC(=O)C1COc2ccccc2O1)c1ccc([N+](=O)[O-])cc1 (stereo not drawn),3,-5,2,3,-9,4,nt
COc1ccc(C(=O)Oc2ccc(Br)cc2C(=S)N2CCOCC2)cc1,-5,52*,8,2,-13,18,36*
O=C(c1coc(=O)c(Br)c1)N1CCC(C(O)(c2ccccc2)c2ccccc2)CC1,2,3,6,4,-5,5,nt
COc1ccc(O)c(/C=N/NC(=O)CN2CCS(=O)(=O)CC2)c1,0,3,-1,3,-2,6,nt
Cc1nn(-c2ccccc2)c(C)c1/C=C/C(=O)OCC(=O)Nc1ncc(Cl)cc1Cl,0,49*,-4,-4,-8,9,55*
N#Cc1cccc(NC(=O)COC(=O)c2ccccc2Sc2ccccc2C#N)c1,-3,45*,-2,-6,-6,-8,39*
Cc1c(NC(=S)N/N=C/c2ccc(O)cc2)c(=O)n(-c2ccccc2)n1C,-3,12,1,2,2,-7,nt
CC1CC1C(=O)OCC(=O)NCc1ccccc1 (stereo not drawn),0,36*,1,0,1,2,25
O=C(NNC(=S)NC1CCCCC1)c1ccccc1Br,-1,7,10,8,0,4,nt
CCOc1ccc(OCC(=O)OC(C)C(=O)NC2CCCC2)cc1 (stereo not drawn),1,6,9,2,-1,8,nt
N/C(=N\OC(=O)c1cccs1)c1ccc(Cl)cc1,nt,nt,nt,nt,-11,9,nt
